{"source": "the supplement of paper PMC8728848", "binders": {"B1": {"name": "Cohesin-marm-DC-ASGPR (protein)", "chain": "LDITSHHHHHHDDLDAVRIKVDTVNAKPGDTVRIPVRFSGIPSKGIANCDFVYSYDPNVLEIIEIEPGDIIVDPNPDKSFDTAVYPDRKIIVFLFAEDSGTGAYAITKDGVFATIVAKVKEGAPNGLSVIKFVEVGGFANNDLVEQKTQFFDGGVNVGDTTEPATPTTPVTTPTTTDDLDAASSKFQRDLVTLRTDFSNFTSNTLAEIQALTSQGSSLQETIASLKAEVEGHKQELQAGASELQEHNKQKAHLGRCPHTCVCPSSFVCVPVHSEILLRVQQLVQDLNKLSCQVAILKNNATTERTCCPINWVEHQGSCYWFSRSGKTWPEAERYCQLENTHLVVINSREEQNFVQAHLGSAYTWMGLSDPEGVWKWVDGTDYSSGFQNWKPGQPDDWQGHGLGGGEDCAHFHPDGRWNDDVCQRSYHWVCEAGLTQASQDSHAS"}}, "experiment_in_all_cases": "glycan array binding signal (z-score within array); higher = stronger binding", "conditions_in_all_cases": "glycan notation: IUPAC condensed, linker removed", "key": {"[1]": {"target": "GlcNAc(b1-2)[GlcNAc(b1-4)]Man(a1-3)[GlcNAc(b1-4)][GlcNAc(b1-2)Man(a1-6)]Man(b1-4)GlcNAc(b1-4)GlcNAc", "outline": "(§1)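 Negative Z-scores can be read as non-binding. The Z-score is calculated within each array and then averaged across arrays of one protein sequence at different concentrations or buffers and across linkers. Arrays, 3228 in all, were curated from the Consortium for Functional Glycomics database and kept only where the protein sequence was available.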"}, "[2]": {"target": "GlcNAc(b1-2)[GlcNAc(b1-4)]Man(a1-3)[GlcNAc(b1-4)][GlcNAc(b1-2)[GlcNAc(b1-6)]Man(a1-6)]Man(b1-4)GlcNAc(b1-4)[Fuc(a1-6)]GlcNAc", "outline": "as §1"}, "[3]": {"target": "GlcNAc(b1-2)[GlcNAc(b1-6)]Man(a1-6)[GlcNAc(b1-2)Man(a1-3)]Man(b1-4)GlcNAc(b1-4)[Fuc(a1-6)]GlcNAc", "outline": "as §1"}, "[4]": {"target": "GlcNAc(b1-2)[GlcNAc(b1-6)]Man(a1-6)[GlcNAc(b1-4)][GlcNAc(b1-2)Man(a1-3)]Man(b1-4)GlcNAc(b1-4)GlcNAc", "outline": "as §1"}, "[5]": {"target": "GlcNAc(b1-3)Gal", "outline": "as §1"}, "[6]": {"target": "GlcNAc(b1-3)GalNAc", "outline": "as §1"}, "[7]": {"target": "GlcNAc(b1-3)[GlcNAc(b1-6)]Gal(b1-4)GlcNAc", "outline": "as §1"}, "[8]": {"target": "GlcNAc(b1-3)[GlcNAc(b1-6)]GalNAc", "outline": "as §1"}, "[9]": {"target": "GlcNAc(b1-6)GalNAc", "outline": "as §1"}, "[10]": {"target": "Man(a1-2)Man(a1-6)[Man(a1-3)]Man(a1-6)[Man(a1-2)Man(a1-2)Man(a1-3)]Man(b1-4)GlcNAc(b1-4)GlcNAc", "outline": "as §1"}, "[11]": {"target": "Man(a1-3)[Man(a1-6)]Man(b1-4)GlcNAc(b1-4)[Fuc(a1-6)]GlcNAc", "outline": "as §1"}, "[12]": {"target": "Neu5Ac(a2-3)Gal(b1-3)GalNAc6S", "outline": "as §1"}, "[13]": {"target": "Neu5Ac(a2-3)Gal(b1-3)GlcNAc(b1-4)Gal(b1-4)Glc", "outline": "as §1"}, "[14]": {"target": "Neu5Ac(a2-3)Gal(b1-3)GlcNAc6S", "outline": "as §1"}, "[15]": {"target": "Neu5Ac(a2-3)Gal(b1-3)[GlcNAc(b1-6)]GalNAc", "outline": "as §1"}, "[16]": {"target": "Neu5Ac(a2-3)Gal(b1-4)GlcNAc(b1-3)Gal(b1-4)GlcNAc(b1-3)Gal(b1-4)GlcNAc", "outline": "as §1"}, "[17]": {"target": "Neu5Ac(a2-3)Gal(b1-4)GlcNAc(b1-3)Gal(b1-4)GlcNAc(b1-6)[Gal(b1-3)]GalNAc", "outline": "as §1"}, "[18]": {"target": "Neu5Ac(a2-3)Gal(b1-4)GlcNAc(b1-3)[Neu5Ac(a2-3)Gal(b1-4)GlcNAc(b1-6)]GalNAc", "outline": "as §1"}, "[19]": {"target": "Neu5Ac(a2-3)Gal(b1-4)GlcNAc(b1-6)GalNAc", "outline": "as §1"}, "[20]": {"target": "Neu5Ac(a2-3)Gal(b1-4)[Fuc(a1-3)]GlcNAc(b1-3)Gal(b1-4)GlcNAc", "outline": "as §1"}, "[21]": {"target": "Neu5Ac(a2-3)GalNAc", "outline": "as §1"}, "[22]": {"target": "Neu5Ac(a2-6)Gal(b1-4)GlcNAc(b1-2)Man(a1-3)[GlcNAc(b1-4)][Neu5Ac(a2-6)Gal(b1-4)GlcNAc(b1-2)Man(a1-6)]Man(b1-4)GlcNAc(b1-4)GlcNAc", "outline": "as §1"}, "[23]": {"target": "Neu5Ac(a2-6)Gal(b1-4)GlcNAc(b1-2)Man(a1-3)[Neu5Ac(a2-6)Gal(b1-4)GlcNAc(b1-2)Man(a1-6)]Man(b1-4)GlcNAc(b1-4)GlcNAc", "outline": "as §1"}, "[24]": {"target": "Neu5Ac(a2-6)Gal(b1-4)GlcNAc(b1-2)Man(a1-6)[Man(a1-3)]Man(b1-4)GlcNAc(b1-4)GlcNAc", "outline": "as §1"}, "[25]": {"target": "Neu5Ac(a2-6)Gal(b1-4)GlcNAc(b1-3)Gal(b1-4)GlcNAc(b1-6)[Gal(b1-3)]GalNAc", "outline": "as §1"}, "[26]": {"target": "Neu5Ac(a2-6)GlcNAc(b1-4)GlcNAc(b1-4)GlcNAc", "outline": "as §1"}, "[27]": {"target": "Neu5Ac(a2-8)Neu5Ac(a2-3)Gal(b1-3)GalNAc(b1-4)[Neu5Ac(a2-8)Neu5Ac(a2-3)]Gal(b1-4)Glc", "outline": "as §1"}, "[28]": {"target": "Neu5Ac(a2-8)Neu5Ac(a2-3)[GalNAc(b1-4)]Gal(b1-4)Glc", "outline": "as §1"}, "[29]": {"target": "Neu5Ac(a2-8)Neu5Ac(a2-8)Neu5Ac(a2-3)[Gal(b1-3)GalNAc(b1-4)]Gal(b1-4)Glc", "outline": "as §1"}, "[30]": {"target": "Neu5Ac(a2-8)Neu5Ac(a2-8)Neu5Ac(a2-8)Neu5Ac(a2-3)[GalNAc(b1-4)]Gal(b1-4)Glc", "outline": "as §1"}, "[31]": {"target": "Neu5Gc(a2-3)Gal(b1-3)GlcNAc", "outline": "as §1"}}, "note": "This excerpt belongs to a sample that is enriched for the strongest signals."}
{"binder": "B1", "values": [{"measurement": "glycan array binding signal (z-score)", "setting": "[1]", "result": -0.278}, {"measurement": "glycan array binding signal (z-score)", "setting": "[2]", "result": -0.313}, {"measurement": "glycan array binding signal (z-score)", "setting": "[3]", "result": -0.298}, {"measurement": "glycan array binding signal (z-score)", "setting": "[4]", "result": -0.311}, {"measurement": "glycan array binding signal (z-score)", "setting": "[5]", "result": -0.306}, {"measurement": "glycan array binding signal (z-score)", "setting": "[6]", "result": -0.287}, {"measurement": "glycan array binding signal (z-score)", "setting": "[7]", "result": -0.313}, {"measurement": "glycan array binding signal (z-score)", "setting": "[8]", "result": -0.291}, {"measurement": "glycan array binding signal (z-score)", "setting": "[9]", "result": 4.74}, {"measurement": "glycan array binding signal (z-score)", "setting": "[10]", "result": -0.287}, {"measurement": "glycan array binding signal (z-score)", "setting": "[11]", "result": -0.31}, {"measurement": "glycan array binding signal (z-score)", "setting": "[12]", "result": -0.245}, {"measurement": "glycan array binding signal (z-score)", "setting": "[13]", "result": -0.303}, {"measurement": "glycan array binding signal (z-score)", "setting": "[14]", "result": -0.277}, {"measurement": "glycan array binding signal (z-score)", "setting": "[15]", "result": -0.303}, {"measurement": "glycan array binding signal (z-score)", "setting": "[16]", "result": -0.288}, {"measurement": "glycan array binding signal (z-score)", "setting": "[17]", "result": -0.307}, {"measurement": "glycan array binding signal (z-score)", "setting": "[18]", "result": -0.311}, {"measurement": "glycan array binding signal (z-score)", "setting": "[19]", "result": 4.81}, {"measurement": "glycan array binding signal (z-score)", "setting": "[20]", "result": -0.244}, {"measurement": "glycan array binding signal (z-score)", "setting": "[21]", "result": -0.309}, {"measurement": "glycan array binding signal (z-score)", "setting": "[22]", "result": -0.308}, {"measurement": "glycan array binding signal (z-score)", "setting": "[23]", "result": -0.126}, {"measurement": "glycan array binding signal (z-score)", "setting": "[24]", "result": -0.314}, {"measurement": "glycan array binding signal (z-score)", "setting": "[25]", "result": -0.308}, {"measurement": "glycan array binding signal (z-score)", "setting": "[26]", "result": -0.312}, {"measurement": "glycan array binding signal (z-score)", "setting": "[27]", "result": -0.296}, {"measurement": "glycan array binding signal (z-score)", "setting": "[28]", "result": 3.43}, {"measurement": "glycan array binding signal (z-score)", "setting": "[29]", "result": -0.305}, {"measurement": "glycan array binding signal (z-score)", "setting": "[30]", "result": 5.27}, {"measurement": "glycan array binding signal (z-score)", "setting": "[31]", "result": -0.264}]}
